Laboratory results published in PubChem BioAssay (NCATS).
Results filed as inconclusive are left out. Activity calls are given as the source filed them. Calls come from the whole dose curve; as a rule, active = well fitted inhibition curve with a large enough effect; inconclusive = small, poorly fitted or top-dose-only effect; inactive = flat fitted curve, though single readings scatter.

tested on: Zika virus NS2B-NS3 protease; experiment: Primary screen GU AMC qHTS for Zika virus inhibitors (AID 1347154); details: Zika NS2B-NS3 unlinked protease, AMC fluorogenic substrate; series mostly up to 54.1 µM; activity change, negative = inhibition: at the top concentration;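 note: 0% = no-inhibitor control and -100% = no-enzyme control; nearly all actives have a fitted effect of over 70% in size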
From the text: Avindra Nath, Ph.D., National Institute of Neurological Disorders and Stroke (NINDS), Bethesda, MD
Radhakrishnan Padmanabhan, Ph.D., Georgetown University (GU), Washington D.C.
Zika Virus causes congenital defects, including microcephaly and is associated with Guillain-Barre syndrome, eningoencephalitis and myelitis in infected adult. […] Using a target-based approach, we hope to establish a screening paradigm to uncover novel, cell-active NS2B-NS3 protease (Zika Virus) specific inhibitors from NCATS' collection of small molecules using qHTS.
Early Translation Branch (ETB)
National Center for Advancing Translational Sciences (NCATS), Rockville, MD
National Institute of Health (NIH), Bethesda, Maryland
Padmanabhan lab provided the NS2B hydrophilic domain and NS3 protease domain in a noncovalent complex used for the unlinked assay. Control compound aprotinin is obtained from Thermo Scientific (#78432; Waltham, Massachusetts). NS2B-NS3 AMC substrate (Bz-Nle-Lys-Arg-Arg-AMC; Nle-KRR-AMC) purchased from Bachem (#I-1995; Torrance, CA). Ac-VKTGKR-AMC purchased from Genscript or Bachem, Ac-FAAGKR-AMC purchased from Genscript, Ac-GLVKRR-AMC purchased from Genscript, Ac-LKKR-AMC purchased from Genscript.
GU AMC unlinked NS2B-NS3 protease qHTS protocol
Briefly, 3 microL of Zika virus unlinked NS2B-NS3 protease (25 nM for linked final concentration), in assay buffer (10 mM Tris-HCl pH 8.0 with 0.01% Tween 20) was dispensed into a 1,536-well solid-bottom black plate (Greiner Bio One, Monroe, NC). […] Plates were then read immediately on a ViewLux High-throughput CCD imager (PerkinElmer, Waltham, MA) equipped with standard UV fluorescence optics (340(30) nm excitation, 450(20) nm emission) then incubated (room temperature, protected from light) for 15 minutes (~20% conversion). The change in fluorescence intensity over the 15-minute reaction period was normalized against no-inhibitor and no-enzyme controls and the resulting percent inhibition data were fitted to a 4-parameter Hill equation. Aprotinin was used as the intraplate control.

| SMILES | activity change, negative = inhibition | Potency |
| --- | --- | --- |
| CN(CC1(C)CCCO1)S(=O)(=O)c1ccc(Cl)c(S(N)(=O)=O)c1 (stereo not given) | -2.25% (inactive) |  |
| O=C(O)Cn1cnnn1 | 2.08% (inactive) |  |
| COC(=O)/C=C(/C)N | 5.77% (inactive) |  |
| CC(C)C[C@H](NC(=O)CNC(=O)[C@H](Cc1ccc(O)cc1)NC(=O)[C@H](CO)NC(=O)[C@H](Cc1c[nH]c2ccccc12)NC(=O)[C@H](Cc1cnc[nH]1)NC(=O)[C@@H]1CCC(=O)N1)C(=O)N[C@@H](CCCN=C(N)N)C(=O)N1CCC[C@H]1C(=O)NCC(N)=O (stereo in doubt) | -2.21% (inactive) |  |
| COc1cc(C=O)ccc1O | -6.6% (inactive) |  |
| Brc1ccccc1-c1ccccc1 | -1.5% [at 104 µM] (inactive) |  |
| C[N+]1(C)CCC(OC(=O)C(O)(c2ccccc2)C2CCCC2)C1 (stereo not given) | 3.41% (inactive) |  |
| Cc1ncc([N+](=O)[O-])n1C | -0.323% (inactive) |  |
| CN1CC[C@H](c2c(O)cc(O)c3c(=O)cc(-c4ccccc4Cl)oc23)[C@H](O)C1 | 1.99% (inactive) |  |
| CC1(C)S[C@@H]2[C@H](NC(=O)C(c3ccccc3)S(=O)(=O)O)C(=O)N2[C@H]1C(=O)O (stereo not given in full) | 3.61% (inactive) |  |
| O=P(O)(O)OCC(O)CO (stereo not given) | -2.05% (inactive) |  |
| CCCCCOc1ccc(C2SC(=O)NC2=O)cc1OCC (stereo not given) | -8.6% (inactive) |  |
| CCOc1ccccc1OCC1CNCCO1 (stereo not given) | -5.29% (inactive) |  |
| CN1CCCN=C1/C=C/c1cccs1 | -0.981% (inactive) |  |
| CCN(CC)CC(=O)Nc1c(C)cccc1C(=O)OC | -2.42% (inactive) |  |
| O=C(O)CCCC[P+](c1ccccc1)(c1ccccc1)c1ccccc1 | 1.45% (inactive) |  |
| O=C(OCC(O)CO)c1ccccc1Nc1ccnc2c(C(F)(F)F)cccc12 (stereo not given) | -9.45% (inactive) |  |
| C[C@]12CCC(=O)C=C1CC[C@@H]1[C@@H]2[C@@H](O)C[C@@]2(C)[C@H]1CC[C@]2(O)C(=O)COC(=O)CCC(=O)O | 2.53% (inactive) |  |
| CCC(C(=O)NC(=O)NC(C)=O)c1ccccc1 (stereo not given) | 0.513% (inactive) |  |
| O=C(O)C1CCC1 | -2.71% (inactive) |  |

| SMILES | activity change, negative = inhibition | Potency |
| --- | --- | --- |
| COc1cc(/C=C/C(N)=O)cc(OC)c1OC | -20.3% (inactive) |  |
| CCN(CC)C(=O)C1CN2CCc3cc(OC)c(OC)cc3C2CC1OC(C)=O (stereo not given) | -6.89% (inactive) |  |
| CC(=O)OCC[N+](C)(C)C |  | inactive |
| CC(C)(C)C(O)/C=C/c1ccc2c(c1)OCO2 (stereo not given) | 0.119% (inactive) |  |
| Cc1cccc(C)c1NC(=O)c1cc(S(N)(=O)=O)c(Cl)cc1O | -3.99% (inactive) |  |
| CC(C)N(CCC(=O)c1ccc2ccccc2c1)Cc1ccccc1 | -3.94% (inactive) |  |
| O=C1NCCN1CCN1CCC(c2cn(-c3ccc(F)cc3)c3ccc(Cl)cc23)CC1 | -13% (inactive) |  |
| O=C(OCC(COC(=O)c1cccnc1)(COC(=O)c1cccnc1)COC(=O)c1cccnc1)c1cccnc1 | -2.77% (inactive) |  |
| CC(C)=CCNc1ncnc2c1ncn2[C@@H]1O[C@H](CO)[C@@H](O)[C@H]1O | 5.21% (inactive) |  |
| Cc1c(F)cc2c(=O)c(C(=O)O)cn3c2c1CCC3C (stereo not given) | -5.05% (inactive) |  |
| Cc1cnc(NS(=O)(=O)c2ccc(N)cc2)nc1 | 3.57% (inactive) |  |
| CCOC(=O)c1ccc(NC(=O)CN2CCCCC2)cc1 | -0.422% (inactive) |  |
| CC1CC(=O)NN=C1c1ccc(NCC(C)(C)NCC(O)COc2cc(Cl)ccc2C#N)cc1 (stereo not given) | -3.78% (inactive) |  |
| CCc1cc(S(=O)(=O)O)c2cc(C(C)C)cccc1-2 | 2.96% (inactive) |  |
| N#Cc1cc(NC(=O)C(=O)O)c(Cl)c(NC(=O)C(=O)O)c1 | 4.1% (inactive) |  |
| Cc1ccc(O)cc1 | -1.03% (inactive) |  |
| C[C@@H]1C[C@H]2[C@@H]3CCC4=CC(=O)C=C[C@]4(C)[C@@]3(F)[C@@H](O)C[C@]2(C)[C@@]1(O)C(=O)COC(=O)c1ccncc1 | 1.11% (inactive) |  |
| CCCCN(CCCC)C(C(N)=O)c1ccc(OC)cc1 (stereo not given) | -0.516% (inactive) |  |
| CCOC(=O)c1ccc(O)c(O)c1 | -3.25% (inactive) |  |
| O=C1[C@@H]2[C@H]3CC[C@H](C3)[C@@H]2C(=O)N1CCCCN1CCN(c2ncccn2)CC1 | -8.2% (inactive) |  |
